Screening results (PubChem)
DAX1 inh-1 = NR0B1 (DAX1) inhibition; P51843; HEK293 Gal4-DAX1 luciferase reporter, luminescence; inhibition, % at 6.75 µM; 0.99% of 340,000 active; AID 504766;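 active = inhibition above the mean over all tested compounds plus 3 SD, cut at about 4.2% in these data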;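 note: 0% = DAX1-transfected cells with DMSO and 100% = empty-vector control cells with DMSO; inhibition shows as a rise in luminescence from relieved DAX1 repression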
Target sequence (P51843 207-470 limits assumed): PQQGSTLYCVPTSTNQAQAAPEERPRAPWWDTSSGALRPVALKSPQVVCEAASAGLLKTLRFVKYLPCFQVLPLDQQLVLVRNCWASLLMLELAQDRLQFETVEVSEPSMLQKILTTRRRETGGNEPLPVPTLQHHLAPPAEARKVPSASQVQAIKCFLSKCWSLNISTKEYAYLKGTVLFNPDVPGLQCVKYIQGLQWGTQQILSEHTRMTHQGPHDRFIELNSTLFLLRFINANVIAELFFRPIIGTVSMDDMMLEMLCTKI
DAX1 inh-2 = blocks DAX1 repression of SF-1 activated StAR promoter; HEK293T StAR-luciferase reporter, SF-1/DAX-1 repression relief; inhibition, % at 6.8 µM; 1.1% of 370,000 active; AID 652010;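 active = inhibition above the mean over all tested compounds plus 3 SD, cut at about 3.6% in these data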;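 note: 0% = DAX-1 cells with DMSO and 100% = cells lacking DAX-1 with DMSO; higher inhibition means more luminescence from relief of DAX-1 repression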
hcDAF-12 act = activates DAF-12 receptor from parasite H. contortus. HEK293 hcDAF-12 lit1-tk-luc reporter, luminescence; 0% DMSO, 100% Δ7-dafachronic acid. activation, % at 6.8 µM. 1.4% of 370,000 active. AID 652067;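 active = activation above the mean of all tested compounds plus 3 SD, cut at about 5.5% in these data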;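 note: 100% = response to 3 µM Δ7-dafachronic acid high control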
hgDAF-12 ag = activates the H. glycines DAF-12 receptor ligand-binding domain; HEK293 GAL4-hgDAF12 UAS-luciferase reporter, agonist luminescence; normalized to butyrate control; activation, % at 6.8 µM; 1.8% of 370,000 active; AID 687014;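 active = activation above a cutoff set at the mean of all screened compounds plus 3 SD, cut at about 10% in these data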;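 note: 0% = DMSO wells and 100% = sodium butyrate wells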
SMARCA2 act = SMARCA2 function activation, primary screen; MG213 cells, MMTV-luciferase reporter, dexamethasone, overnight; activation, % at 9.1 µM; 1% of 370,000 active; AID 652017; in the data active = activation above about 7.8%;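 note: 0% = vehicle wells and 100% = reference activator wells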
ssDAF12 agonist = activates DAF-12 receptor from parasite S. stercoralis. HEK293 ssDAF-12/GRIP1 lit1-tk-luc reporter, luminescence; % of 3 µM dafachronic acid response. activation, % at 6.8 µM. 1% of 370,000 active. AID 652126;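 active = activation above the mean over all tested compounds plus 3 SD, cut at about 0.9% in these data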;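 note: 0% = DMSO-only wells and 100% = 3 µM delta7-dafachronic acid wells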
Numbers without * were called inactive; · = not tested or not shown; ! = not active in a repeat. An excerpt weighted towards active compounds, which were near 4.8% of everything screened.

SMILES	DAX1 inh-1	DAX1 inh-2	hcDAF-12 act	hgDAF-12 ag	SMARCA2 act	ssDAF12 agonist
O=C(N/N=C/c1c(O)n(Cc2ccc(F)cc2)c(=O)[nH]c1=O)c1ccccc1	6.6*	0	1	11*	4	-1
O=C(Nc1cccc(Cl)c1)c1c(O)c2c(n(Cc3ccco3)c1=O)CCCC2	·	0	1	-1	1	-1
CCCC(C)C1C(C#N)=C(N)Oc2c1c(=O)oc1ccccc21 (stereo not given)	1	0	-1	-1	-1	-1
O=C(NCCN1CCC2(CC1)C(=O)NCN2c1ccccc1)c1ccc(F)c(F)c1	·	2	0	-2	-3	-1
O=S(=O)(c1ccc2ccccc2c1)N1Cc2cc(Br)ccc2-n2nncc2C1	·	0	-1	1	-2	-1
CC(=O)OC1CC(OC2C(O)CC(OC3C(O)CC(OC4CCC5(C)C(CCC6C5CCC5(C)C(C7=CC(=O)OC7)C(O)CC65O)C4)OC3C)OC2C)OC(C)C1OC1OC(CO)C(O)C(O)C1O (stereo not given)	-6	-7	-4	-15	-9	-2
CC(C)C1C(C#N)=C(N)Oc2c1c(=O)oc1ccccc21 (stereo not given)	0	4.0*	0	-2	-5	-1
c1ccc(CCN2CCC3CCNC3C2)cc1 (stereo not given)	·	-1	2	-1	1	0
COc1ccc(-c2cc(=NCCCCCC(=O)O)c3cc(C)ccc3o2)cc1	1	2	2	11*!	3	-1
CCOC(=O)CC(SP1(=S)OCC2(CC=CCC2)CO1)C(=O)OCC (stereo not given)	0	3.9*	1	-3	-3	-1
N#CCC[C@@H]1CC[C@]2(CCCN(Cc3ccncc3)C2)O1	·	0	1	-1	-1	-1
O=C(CN1CCCCC1)c1ccc2c(c1)OCO2	5.6*	0	0	1	7	0
O=C1NC(=O)N(CCC2=CCCCC2)C(=O)/C1=C/c1cccs1	·	0	1	1	2	1.7*
CSCCC(c1nnnn1C(C)(C)C)N1CCC2(CC1)C(=O)NCN2c1ccccc1 (stereo not given)	·	-3	-2	1	-2	-2
Cc1nn(Cc2ccccc2Cl)c(Cl)c1C(=O)OCC(=O)NC(=O)NC1CCCCC1	0	0	-1	1	-2	-1
CCN(CC)C(=O)c1ccc(NC(=O)CCCSc2ccccc2)cc1	0	0	0	0	-3	-2
C=CCCC(NC(=O)OCc1ccccc1)P(=O)(Oc1ccccc1)Oc1ccccc1 (stereo not given)	·	·	-1	4	·	-1
CC(C)Oc1ccc(C2C(C#N)=C(N)Oc3c2c(=O)oc2ccccc32)cc1 (stereo not given)	0	0	0	1	-4	-1
CCC(C)C1NC(=O)C2CCCN2C(=O)C(CC(C)C)OC(=O)CCNC(=O)C(C)N(C)C(=O)C(C(C)C)N(C)C1=O (stereo not given)	0	3.7*	-2	-9	7	-1
COC(=O)C(O)(c1ccc(NC(=O)Oc2ccccc2)cc1)C(F)(F)F (stereo not given)	5.5*	1	-1	1	-3	-2
CC(=O)N1c2ccccc2C(c2ccccc2)=NCC1C(=O)NC1CCCCC1 (stereo not given)	·	-4	-2	2	2	0
Cc1ccc(C(=O)C2CN(C)CC2C(=O)c2ccc(C)cc2)cc1 (stereo not given)	2	1	0	11*	1	-1
N#Cc1ccc(NC(=S)N2Cc3cc(Br)ccc3-n3nncc3C2)cc1	·	-1	-1	2	-3	-1
c1ccc(CN2CCc3nc4ccccc4cc3C2)cc1	2	0	1	12*	3	-1
CCC(C)N1C(=O)/C(=C\c2ccc(N3CCCCCC3)cc2)C(=O)NC1=S (stereo not given)	-1	-2	0	1	2	5.5*
SMILES	DAX1 inh-1	DAX1 inh-2	hcDAF-12 act	hgDAF-12 ag	SMARCA2 act	ssDAF12 agonist
CC(Cc1ccccc1)NC(=O)C(c1ccc(N)cc1)c1ccc(N)cc1 (stereo not given)	0	0	-2	-1	1	-1
COC(=O)C1=Nc2ccccc2/C1=C\c1c(O)n(-c2cc(OC)ccc2OC)c(=O)[nH]c1=O	0	0	5.8*	3	-2	-1
CC(C)(C)n1nnnc1C1CN=C(c2ccccc2)c2ccccc2N1 (stereo not given)	·	1	1	11*	0	-1
COCCO[C@H]1CC[C@@]2(C)C(=CCC3C2CC[C@@]2(C)C3CC[C@]2(C)O)C1 (stereo not given in full)	-1	0	0	11*	-4	0
Nc1ccc(-c2ccccc2)cc1	0	3	1	7	0	0
CC(Cc1ccccc1)NC(=O)NC(C)Cc1ccccc1 (stereo not given)	1	2	2	13*	4	0
COP(=O)(C#Cc1ccccc1)C(O)c1ccc(Br)cc1 (stereo not given)	1	0	-1	0	-3	-1
CC(C)(C)Cc1nnc(NC(=O)COc2ccc(Cl)cc2Cl)o1	·	·	0	-2	·	-2
CC(CC(C#N)(c1ccccc1)c1ccccc1)N1CCOCC1 (stereo not given)	1	0	0	-2	-6	-2
COc1ccc(Cc2cn(C)c(N)n2)cc1	·	0	0	0	-1	-1
COP(=O)(OC)C(C)NC(=O)OCc1ccccc1 (stereo not given)	·	·	1	4	·	-2
OC1CN2CCC(O)C2C(O)C1O (stereo not given)	·	-1	4	-1	1	-1
Cc1nc2cc(-c3ccccc3)nn2c(C)c1CCC(=O)N1CCC2(CC1)OCCO2	-1	0	-4	-9	-6	-3
CCCCn1c(O)c(C(=O)/C=C/c2c[nH]c3ccccc23)c(=O)[nH]c1=O	1	0	6.0*	-2	1	-1
Cc1cc(C)c(-n2c(O)c(/C=N/NC(=O)c3ccncc3)c(=O)[nH]c2=O)c(C)c1	·	1	-1	-1	-2	-1
Cc1ccc(OP2(=O)Nc3cc(C)c(C)cc3S2)cc1 (stereo not given)	2	1	5.7*	4	3	1
CNC(=O)O/N=C(\C)Cc1nnn(-c2cc(C)on2)n1	5.1*	0	0	2	-1	-1
Cc1cc(N2CCNC[C@@H]2C)ccc1N1CCN[C@@H](C)C1	·	0	2	0	0	-1
CCOP(=O)(C#Cc1ccccc1)C(O)c1ccc(Br)cc1 (stereo not given)	4.6*	0	-2	-2	-1	-1
CC(C)(C)n1nnnc1C1CN=C(c2ccccc2)c2cc(Cl)ccc2N1 (stereo not given)	·	0	-2	2	-3	-1
NCCNc1ccc([N+](=O)[O-])c2cccnc12	6.0*	1	2	6	7	-2
